TWEAK-Fn14 inh = inhibitors of TWEAK-Fn14 interaction signaling; 2% of 360,000 active; TWEAK-stimulated Fn14 reporter cells, luciferase luminescence, 8 h; AID 1159606; inhibition, % at 10 µM; in the data active means inhibition above about 50%
CF NFkB block = cystic fibrosis NF-kB activation inhibition. KKLEB NF-kB-GFP reporter, PAF-induced, GFP fluorescence overnight. inhibition, % at 5 µM. 0.86% of 360,000 active. AID 588850;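 active means at least 50% inhibition at 5 µM, scaled per plate between neutral and stimulator controls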;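 further: PAF is a Pseudomonas aeruginosa culture filtrate used as stimulus; plate controls were PAF-stimulated DMSO wells for no effect and unstimulated DMSO wells for full effect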
TROY NFkB inh = inhibitors of TROY-dependent NF-kB signaling. 0.98% of 360,000 active. Q293 LMP1-TROYcd NF-kB luciferase reporter, 4 h. AID 1347056. inhibition, % at 10 µM;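 active means compounds whose plate-normalised and pattern-corrected inhibition of the luciferase reporter signal at the single screening dose is 50% or more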
KKLEB tox = CF airway cell cytotoxicity counter-screen | AID 602141 | KKLEB CF airway cells viability, ATPlite luminescence, overnight; active compounds read low; cells stimulated with P. aeruginosa culture filtrate | 0.36% of 360,000 active | activity change (cytotoxicity), % at 5 µM;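 active means corrected activity change at or below -50% at 5 µM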
LGR2 inh = Drosophila LGR2 receptor signaling inhibition. inhibition, % at 9.99 µM. 0.35% of 380,000 active. HEK293 LGR2, CRE-luciferase, bursicon-stimulated, 4 h. AID 720647;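 active means drop in luminescence signal, shown as inhibition above about 50% in the replicate tests, limit read from the data, passing the limit was not always enough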;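 further: agonist challenge used bursicon conditioned medium at about half maximal strength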
EWS-Fli block = inhibitors of EWS/Fli oncoprotein transcriptional activity. A673 NR0B1-luciferase reporter, viability-normalised. inhibition, % at 12.6 µM. 0.67% of 350,000 active. AID 651661;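 active means mean inhibition of at least 50% after viability correction, with every replicate also passing that limit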;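 further: firefly luciferase signal divided by Alamar Blue viability fluorescence both relative to DMSO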
An asterisk follows results filed as active; ? = inconclusive; . = not tested or not shown; ! = not active in a repeat. A selection: hits, their analogues and other compounds. The true share with any hit is near 2.6%.

SMILES	TWEAK-Fn14 inh	CF NFkB block	TROY NFkB inh	KKLEB tox	LGR2 inh	EWS-Fli block
C[C@@H]1CN([C@@H](C)CO)C(=O)c2cc(-c3cccc(C#N)c3)cnc2O[C@H]1CN(C)Cc1ccc(F)cc1	.	.	.	.	4.7	6.7
Cc1ccc(N2CC(C(=O)Nc3ccc4c(c3)OCCO4)CC2=O)cc1C (stereo not given)	54.4*	6.9	46.5	-2.6	12.5	-4.0
CCCNC(=O)N1CC2(C1)CN(C(=O)CC)[C@@H](CO)c1c2c2ccc(OC)cc2n1C	.	.	.	.	-12.0	-17.7
CC1CCC(C(C)C)C(OC(=O)Cn2c(-c3ccc(Br)cc3)[n+](C)c3ccccc32)C1 (stereo not given)	55.9*!	54.5*	38.9	-57.3*!	77.8*	21.0
CC1CCC(C(C)C)C(OC(=O)COC(=O)c2cccn2C)C1 (stereo not given)	16.3	10.0	5.0	6.4	.	.
Cc1cc(Nc2ccccc2)nc(N2CCOCC2)n1	-7.1	7.2	-15.2	-0.6	.	.
c1ccc2oc(-c3csc(NCC4CCCO4)n3)cc2c1 (stereo not given)	80.2*	-8.5	-9.7	-1.4	-28.0	18.4
CN(C)c1nc(C=C(C#N)C#N)c(Cl)n1-c1ccc(F)cc1	71.8*	85.6*	16.2	-96.4*	16.3	38.0
COc1ccccc1NC(=O)N(C)C[C@H]1OCc2ccccc2-c2ccccc2C(=O)N([C@@H](C)CO)C[C@@H]1C	.	.	.	.	-2.6	-0.2
Cc1csc(N=Nc2ccc(N(C)C)cc2)[n+]1[O-]	85.5*	-22.0	75.4*	-9.9	74.8*	-13.7
COC(=O)C1=C(C)N(Cc2cccc(C(F)(F)F)c2)C(=NCc2ccc(OC)cc2)NC1c1cccc(Cl)c1 (stereo not given)	.	.	.	.	58.6*	46.2
COc1ccccc1-c1ccc2n(c1=O)C[C@@H]1[C@@H](CO)[C@H](C(=O)O)N(C(=O)c3cccnc3)[C@H]21	.	.	.	.	13.6	-2.2
CCCNC(=O)Nc1ccc2c(c1)OC[C@@H](C)N(Cc1ccccn1)C[C@@H](C)[C@H](OC)CN(C)C2=O	.	.	.	.	7.2	-4.5
O=C(O)CCN1C(=O)S/C(=C\c2cccnc2)C1=O	-2.4	-9.6	78.7*	4.5	-2.3	-6.7
COC(=O)c1cc(C(=O)N2CCN(c3ncccn3)CC2)cc([N+](=O)[O-])c1	-6.5	-9.9	1.4	2.7	-3.9	-6.4
Cc1nn(-c2ccc(Cl)cc2Cl)c(=O)c2ccccc12	-6.3	6.2	-6.3	6.7	22.4	3.9
COc1cccc(Sc2nc(-c3ccccc3)ncc2S(C)(=O)=O)c1	90.7*	38.0	71.1*	-13.2	-75.4	-16.9
COc1ccc(NC(=O)N(C)C[C@H]2Oc3ccc(NC(=O)Nc4ccc5c(c4)OCO5)cc3CC(=O)N([C@H](C)CO)C[C@@H]2C)cc1	.	.	.	.	9.2	5.0
C=C1[C@@H](O)[C@H](Cc2ccccc2)N(Cc2ccccc2Br)S1(=O)=O	66.7*	84.8*	23.7	-93.4*	47.2	9.0
C[C@@H]1CN([C@@H](C)CO)C(=O)c2cc(/C=C/c3ccccc3)cnc2O[C@H]1CN(C)S(=O)(=O)c1cccs1	.	.	.	.	9.5	21.3
CCCCNc1c(-c2ccc(OC)c(SC3CCCCC3)c2)nc2cc(C)ccn12	27.1	27.9	17.4	-3.5	26.9	41.2
CCOC(=O)/C(=C\c1ccc(Cl)cc1)c1nc2sc(C)c(C)c2c(=O)[nH]1	103.8*	80.1*	53.2*	-57.0*	40.3	.
Cc1ccc2nc(NC(=O)CCCC(=O)O)sc2c1	86.3*	7.2	66.2*	-9.8	?	81.3*
CCOc1ccccc1NC(=O)C(C)SCc1ccccc1 (stereo not given)	3.3	12.3	19.6	-10.3	5.2	17.5
Cc1ccc(NC(=O)C2CCN(c3ncnc4sc(C)c(C)c34)CC2)cc1S(=O)(=O)N(C)C	55.0*	16.6	51.0*	-20.1	30.1	21.8
SMILES	TWEAK-Fn14 inh	CF NFkB block	TROY NFkB inh	KKLEB tox	LGR2 inh	EWS-Fli block
O=C1c2cccc3c([N+](=O)[O-])ccc(c23)C(=O)N1c1ccccn1	-110.8	-25.1	30.3	-2.4	.	.
C[C@H]1CCCCO[C@H](CN(C)C(=O)C2CCCCC2)[C@@H](C)CN([C@@H](C)CO)C(=O)c2cc(NC(=O)Nc3ccc(C(F)(F)F)cc3)ccc2O1	.	.	.	.	3.6	5.5
O=C(Nc1nc2ccc(SC(F)F)cc2s1)c1ccc(NS(=O)(=O)c2ccc(F)c(F)c2)cc1	71.0*	-33.8	54.5*	3.3	-29.8	-42.4
C[C@H]1CN([C@@H](C)CO)C(=O)Cc2cc(NC(=O)Nc3cccc4ccccc34)ccc2O[C@H]1CN(C)S(=O)(=O)c1ccc(Cl)cc1	.	.	.	.	6.0	-4.6
O=S(=O)(c1ccc(OC(F)(F)F)cc1)N1CCC(O)(c2cccc(C(F)(F)F)c2)CC1	15.8	3.2	58.4*	2.0	-3.9	10.0
O=C(NCC[C@@H]1CC[C@@H](NS(=O)(=O)c2cccc(F)c2)[C@H](CO)O1)C1CCCCC1	.	.	.	.	-12.7	-5.1
C=CCOc1c(CNc2cccc(C(=O)O)c2)cccc1OC	54.0*	1.6	8.8	8.0	-85.8	.
CO[C@@H]1CN(C)C(=O)c2ccc(NC(=O)Nc3cc(F)ccc3F)cc2OC[C@@H](C)N(C(=O)c2ccccn2)C[C@H]1C	.	.	.	.	4.0	-5.3
O=C(CCCN1C(=O)/C(=C/c2ccco2)SC1=S)Nc1ccccc1C(=O)O	2.7	33.9	9.3	7.6	-5.5	11.9
COc1cccc(C(=O)Nc2ccc3c(c2)OC[C@@H](C)N(C)C[C@H](C)[C@@H](OC)CN(C)C3=O)c1	.	.	.	.	12.5	2.7
CC(C)(C)C1C/C(=C/c2ccccn2)C(=O)/C(=C/c2ccccn2)C1 (stereo not given)	-30.0	88.7*	0.6	-52.9*	.	.
CC1CCCN(c2ccc([N+](=O)[O-])cc2C(=O)c2ccccc2)C1 (stereo not given)	-12.5	27.1	3.8	-19.3	-5.8	59.4*
C[C@H](CO)N1C[C@H](C)[C@@H](CN(C)C(=O)Nc2ccc3c(c2)OCO3)Oc2ccc(NC(=O)Nc3ccc(F)cc3)cc2CC1=O	.	.	.	.	0.4	0.6
COc1ccc2c3c([nH]c2c1)[C@H](CO)N(S(C)(=O)=O)CC31CN(C(=O)c2cccnc2)C1	.	.	.	.	10.9	8.7
Cc1nc(Cl)c(C(=O)NCc2ccccc2)c(C)c1Cl	-8.2	-6.4	10.8	-4.3	-0.7	-8.6
O=C(C[C@H]1C=C[C@H](NC(=O)c2ccncc2)[C@@H](CO)O1)NCC1CCCCC1	.	.	.	.	1.6	-6.8
O=C(Nc1nc2ccc(F)cc2s1)C1CC(=O)N(c2ccc3c(c2)OCCO3)C1 (stereo not given)	55.5*	39.7	-11.7	0.0	22.1	-4.7
CC(C)(C)c1cc(C(=O)Nc2ccc(F)cc2)n(Cc2ccc(F)cc2)n1	17.6	24.8	62.9*	-8.5	.	15.2

High-throughput results deposited in PubChem BioAssay by several laboratories.
